Measured values from the supplement of paper PMC10849652.
Targets with a hit are over-represented here; the source holds about 8,800 in all. About 0.5% of all pairs of compound and target were hits. Values without a mark were called inactive.

Sequence of UniProt O76041 (O76041 whole entry, looked up): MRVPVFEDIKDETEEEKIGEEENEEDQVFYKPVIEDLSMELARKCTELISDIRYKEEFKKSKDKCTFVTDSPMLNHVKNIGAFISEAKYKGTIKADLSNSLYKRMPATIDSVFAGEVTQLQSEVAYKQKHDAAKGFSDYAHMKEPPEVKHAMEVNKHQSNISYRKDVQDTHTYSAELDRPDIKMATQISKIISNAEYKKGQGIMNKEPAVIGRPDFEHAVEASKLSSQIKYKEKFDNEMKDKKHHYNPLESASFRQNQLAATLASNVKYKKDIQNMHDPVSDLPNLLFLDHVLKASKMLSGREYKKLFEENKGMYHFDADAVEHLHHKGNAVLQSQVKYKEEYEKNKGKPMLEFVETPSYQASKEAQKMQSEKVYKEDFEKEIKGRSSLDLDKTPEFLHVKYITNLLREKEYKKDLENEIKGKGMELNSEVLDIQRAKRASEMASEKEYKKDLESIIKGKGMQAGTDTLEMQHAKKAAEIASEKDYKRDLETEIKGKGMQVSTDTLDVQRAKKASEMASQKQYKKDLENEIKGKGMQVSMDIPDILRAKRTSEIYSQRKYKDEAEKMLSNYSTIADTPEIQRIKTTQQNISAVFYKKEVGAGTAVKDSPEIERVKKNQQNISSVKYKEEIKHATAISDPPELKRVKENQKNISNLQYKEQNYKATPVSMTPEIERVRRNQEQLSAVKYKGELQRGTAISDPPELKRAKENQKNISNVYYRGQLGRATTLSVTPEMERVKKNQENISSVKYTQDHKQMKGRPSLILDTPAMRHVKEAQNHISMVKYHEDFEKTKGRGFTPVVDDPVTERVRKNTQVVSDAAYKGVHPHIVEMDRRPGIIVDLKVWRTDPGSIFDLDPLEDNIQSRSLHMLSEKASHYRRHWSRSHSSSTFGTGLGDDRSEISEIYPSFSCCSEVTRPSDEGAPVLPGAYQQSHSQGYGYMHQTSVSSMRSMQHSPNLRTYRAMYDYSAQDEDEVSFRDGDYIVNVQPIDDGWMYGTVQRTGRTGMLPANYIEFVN
Sequence of UniProt O94916 (O94916 whole entry, looked up): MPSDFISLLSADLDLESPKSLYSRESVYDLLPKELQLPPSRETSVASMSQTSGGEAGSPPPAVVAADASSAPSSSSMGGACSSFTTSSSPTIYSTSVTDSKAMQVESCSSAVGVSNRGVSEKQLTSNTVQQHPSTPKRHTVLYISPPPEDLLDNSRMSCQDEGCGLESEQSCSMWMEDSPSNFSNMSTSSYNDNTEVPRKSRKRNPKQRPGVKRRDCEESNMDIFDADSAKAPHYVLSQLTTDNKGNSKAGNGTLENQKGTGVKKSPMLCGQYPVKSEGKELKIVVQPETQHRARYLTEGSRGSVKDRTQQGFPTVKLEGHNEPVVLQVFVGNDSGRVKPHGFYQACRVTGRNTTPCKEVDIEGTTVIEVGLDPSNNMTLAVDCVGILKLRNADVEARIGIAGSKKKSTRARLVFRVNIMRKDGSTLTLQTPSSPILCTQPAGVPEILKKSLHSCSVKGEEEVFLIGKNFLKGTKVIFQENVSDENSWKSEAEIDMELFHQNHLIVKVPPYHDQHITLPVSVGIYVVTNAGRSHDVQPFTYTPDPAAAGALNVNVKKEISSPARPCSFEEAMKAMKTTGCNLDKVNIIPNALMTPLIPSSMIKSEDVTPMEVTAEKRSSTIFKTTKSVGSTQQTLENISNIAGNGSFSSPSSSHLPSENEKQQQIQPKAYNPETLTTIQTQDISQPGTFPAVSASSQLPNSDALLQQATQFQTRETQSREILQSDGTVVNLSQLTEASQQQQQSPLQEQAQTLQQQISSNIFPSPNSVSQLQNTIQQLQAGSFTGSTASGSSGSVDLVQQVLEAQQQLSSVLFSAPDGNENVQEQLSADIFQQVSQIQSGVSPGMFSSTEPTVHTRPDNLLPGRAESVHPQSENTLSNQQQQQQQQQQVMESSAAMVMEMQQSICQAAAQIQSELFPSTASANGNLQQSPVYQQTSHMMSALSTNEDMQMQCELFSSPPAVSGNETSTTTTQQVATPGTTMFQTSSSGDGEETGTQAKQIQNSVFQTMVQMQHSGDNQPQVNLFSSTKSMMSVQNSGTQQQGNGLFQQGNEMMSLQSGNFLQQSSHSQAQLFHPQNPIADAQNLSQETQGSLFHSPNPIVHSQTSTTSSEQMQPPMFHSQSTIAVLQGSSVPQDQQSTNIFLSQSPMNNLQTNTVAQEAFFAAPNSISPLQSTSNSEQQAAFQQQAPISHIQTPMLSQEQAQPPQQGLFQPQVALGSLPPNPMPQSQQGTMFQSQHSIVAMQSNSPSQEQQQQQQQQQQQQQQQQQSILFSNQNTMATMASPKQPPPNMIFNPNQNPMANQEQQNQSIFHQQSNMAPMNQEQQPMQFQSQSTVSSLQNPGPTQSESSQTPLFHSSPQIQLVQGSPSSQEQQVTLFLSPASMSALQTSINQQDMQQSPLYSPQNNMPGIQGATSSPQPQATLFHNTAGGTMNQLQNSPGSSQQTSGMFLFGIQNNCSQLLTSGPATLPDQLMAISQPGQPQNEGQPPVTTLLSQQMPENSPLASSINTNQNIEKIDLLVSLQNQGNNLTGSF
Sequence of UniProt P84157 (P84157 whole entry, looked up): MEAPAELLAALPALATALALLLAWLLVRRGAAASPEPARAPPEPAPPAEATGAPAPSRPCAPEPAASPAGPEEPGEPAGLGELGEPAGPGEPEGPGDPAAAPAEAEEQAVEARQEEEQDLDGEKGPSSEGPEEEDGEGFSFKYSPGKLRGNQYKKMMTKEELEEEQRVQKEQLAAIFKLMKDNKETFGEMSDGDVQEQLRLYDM
Sequence of UniProt P52701 (P52701 whole entry, looked up): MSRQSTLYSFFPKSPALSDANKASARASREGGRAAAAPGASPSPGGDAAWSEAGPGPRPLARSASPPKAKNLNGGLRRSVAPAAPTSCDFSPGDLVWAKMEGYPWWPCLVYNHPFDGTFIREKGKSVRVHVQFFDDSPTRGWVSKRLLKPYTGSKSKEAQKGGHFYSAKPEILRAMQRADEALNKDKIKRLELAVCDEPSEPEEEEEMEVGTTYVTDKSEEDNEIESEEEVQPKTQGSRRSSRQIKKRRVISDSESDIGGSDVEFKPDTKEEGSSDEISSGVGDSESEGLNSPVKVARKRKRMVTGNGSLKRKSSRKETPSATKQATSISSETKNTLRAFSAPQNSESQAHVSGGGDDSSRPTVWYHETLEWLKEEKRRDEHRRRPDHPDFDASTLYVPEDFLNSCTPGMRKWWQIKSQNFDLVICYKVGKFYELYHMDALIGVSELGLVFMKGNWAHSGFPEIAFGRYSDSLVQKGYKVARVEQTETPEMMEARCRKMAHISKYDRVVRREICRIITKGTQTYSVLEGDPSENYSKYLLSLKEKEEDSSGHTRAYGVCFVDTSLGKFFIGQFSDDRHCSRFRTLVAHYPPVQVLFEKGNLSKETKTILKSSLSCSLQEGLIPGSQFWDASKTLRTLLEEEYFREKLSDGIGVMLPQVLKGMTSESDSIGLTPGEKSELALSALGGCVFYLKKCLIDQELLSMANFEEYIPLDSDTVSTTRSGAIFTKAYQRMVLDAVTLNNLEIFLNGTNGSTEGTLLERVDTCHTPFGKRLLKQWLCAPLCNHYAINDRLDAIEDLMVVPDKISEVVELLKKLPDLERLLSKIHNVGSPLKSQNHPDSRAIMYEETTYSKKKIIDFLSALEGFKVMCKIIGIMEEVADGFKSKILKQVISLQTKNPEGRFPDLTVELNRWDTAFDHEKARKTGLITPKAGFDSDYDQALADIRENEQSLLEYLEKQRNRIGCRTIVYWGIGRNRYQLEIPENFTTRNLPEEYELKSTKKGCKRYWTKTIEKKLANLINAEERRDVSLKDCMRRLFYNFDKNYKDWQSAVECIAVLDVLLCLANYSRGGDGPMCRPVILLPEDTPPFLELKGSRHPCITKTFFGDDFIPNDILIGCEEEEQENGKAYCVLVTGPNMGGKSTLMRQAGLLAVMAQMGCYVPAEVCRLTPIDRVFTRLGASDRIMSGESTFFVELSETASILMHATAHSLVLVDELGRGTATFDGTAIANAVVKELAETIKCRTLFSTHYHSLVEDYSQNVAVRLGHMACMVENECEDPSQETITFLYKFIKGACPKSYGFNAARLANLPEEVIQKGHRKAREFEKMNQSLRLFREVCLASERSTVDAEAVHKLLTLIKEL
Sequence of UniProt Q9Y314 (Q9Y314 whole entry, looked up): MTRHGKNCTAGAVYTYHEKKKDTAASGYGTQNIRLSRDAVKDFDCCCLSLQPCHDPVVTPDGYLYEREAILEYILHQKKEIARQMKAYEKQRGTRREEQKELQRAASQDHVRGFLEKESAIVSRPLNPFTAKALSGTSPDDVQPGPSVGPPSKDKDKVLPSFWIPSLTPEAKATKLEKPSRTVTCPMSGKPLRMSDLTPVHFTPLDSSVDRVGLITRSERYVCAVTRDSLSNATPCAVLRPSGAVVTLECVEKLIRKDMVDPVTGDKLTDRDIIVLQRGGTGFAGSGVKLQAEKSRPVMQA
Sequence of UniProt Q96I59 (Q96I59 whole entry, looked up): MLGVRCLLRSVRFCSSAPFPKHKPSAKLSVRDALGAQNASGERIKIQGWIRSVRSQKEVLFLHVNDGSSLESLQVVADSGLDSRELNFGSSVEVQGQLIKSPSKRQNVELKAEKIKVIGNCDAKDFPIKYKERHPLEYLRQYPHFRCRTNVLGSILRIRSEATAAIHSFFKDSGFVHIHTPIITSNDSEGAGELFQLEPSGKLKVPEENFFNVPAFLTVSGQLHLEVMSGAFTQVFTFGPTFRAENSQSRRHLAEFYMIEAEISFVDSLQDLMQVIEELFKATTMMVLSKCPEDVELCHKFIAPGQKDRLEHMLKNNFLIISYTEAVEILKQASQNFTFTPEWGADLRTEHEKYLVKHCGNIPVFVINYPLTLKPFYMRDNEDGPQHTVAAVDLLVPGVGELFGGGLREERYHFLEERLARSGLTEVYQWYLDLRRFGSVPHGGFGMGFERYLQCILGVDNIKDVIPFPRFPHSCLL
Sequence of UniProt Q5JRK9 (Q5JRK9 whole entry, looked up): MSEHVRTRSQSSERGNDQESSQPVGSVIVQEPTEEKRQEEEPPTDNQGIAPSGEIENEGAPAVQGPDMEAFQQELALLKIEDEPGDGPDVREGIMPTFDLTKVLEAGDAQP

These targets were tested with Cn1cc(-c2ccc3c(c2)CCN3C(=O)Cc2cccc(C(F)(F)F)c2)c2c(N)ncnc21 (assay: log2 fold change, soluble protein after heating vs DMSO (PISA); higher = thermal stabilisation; K562 lysate, 10 uM; active = over 0.2 and 3.5 SD of the protein, either way, in both replicates (recomputed)).
In short: (§1)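 Following dounce homogenisation of K562 pellets in PBS pH 7.4 with 1 mM MgCl2, crude extract at 1 mg/mL protein was incubated for 30 min with 10 μM compound. Aliquots were then heated for 3 min over 48°C-58°C and pooled, NP-40 was added to 0.5% at 4°C, and soluble protein was recovered as the supernatant at 21,000xg for 90 min. Channel-sum-equalised TMTpro 16plex LC-MS/MS quantified this protein. Each value, from duplicates, is a log-two fold change in thermal stability relative to solvent controls.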
NPTN (UniProt Q9Y639) gave a log2 fold change of -0.009.
MXRA7 (UniProt P84157) showed a log2 fold change of -0.034.
Target NUP205 (UniProt Q92621) has a log2 fold change of 0.04.
NEBL (UniProt O76041) gave a log2 fold change of -0.007.
NUDT4 (UniProt Q9NZJ9) showed a log2 fold change of 0.006.
For NFAT5 isoform 5 (UniProt O94916), the log2 fold change was -0.014.
For MSH3 (UniProt P20585), the log2 fold change was 0.014.
NFATC2 (UniProt Q13469) was tested, and the log2 fold change was -0.001.
For NT5DC2 isoform 2 (UniProt Q9H857), the log2 fold change was -0.027.
In the case of NR2F2 (UniProt P24468), the log2 fold change is reported as -0.006.
PANK1 (UniProt Q8TE04) gave a log2 fold change of 0.053.
PAK4 (UniProt O96013) showed a log2 fold change of -0.081.
MSH2 (UniProt P43246) was tested, and the log2 fold change was 0.01.
With NSUN2 (UniProt Q08J23) the log2 fold change was 0.022.
MRPS31 (UniProt Q92665) gave a log2 fold change of 0.002.
With PBK (UniProt Q96KB5) the log2 fold change was 0.017.
With NOSIP (UniProt Q9Y314) the log2 fold change was -0.019.
With MYO1C (UniProt O00159) the log2 fold change was -0.038.
Work on NAA30 (UniProt Q147X3) yielded a log2 fold change of -0.005.
With MTCH2 (UniProt Q9Y6C9) the log2 fold change was -0.024.
PARD3 (UniProt Q8TEW0) was tested, and the log2 fold change was 0.024.
In the case of NLRP2 (UniProt Q9NX02), the log2 fold change is reported as 0.032.
Target ORC2 (UniProt Q13416) has a log2 fold change of -0.004.
NOSTRIN (UniProt Q8IVI9) showed a log2 fold change of 0.01.
Work on OSBPL1A (UniProt Q9BXW6) yielded a log2 fold change of -0.027.
PAN2 isoform 2 (UniProt Q504Q3) was tested, and the log2 fold change was 0.079.
With NOC2L (UniProt Q9Y3T9) the log2 fold change was -0.052.
In the case of N4BP2 (UniProt Q86UW6), the log2 fold change is reported as 0.061.
Target NPM3 (UniProt O75607) has a log2 fold change of 0.024.
PAGE2B (UniProt Q5JRK9) was tested, and the log2 fold change was -0.016.
NOCT (UniProt Q9UK39) showed a log2 fold change of 0.017.
NBN (UniProt O60934) showed a log2 fold change of 0.03.
Target MSH6 (UniProt P52701) has a log2 fold change of 0.03.
NELFCD (UniProt Q8IXH7) was tested, and the log2 fold change was 0.034.
For NARS2 (UniProt Q96I59), the log2 fold change was 0.026.

The targets below were run with Cn1cc(CNCC2CCN(c3ncc(C(=O)NO)cn3)CC2)c2ccccc21 [quisinostat] in the same assay as above.
In short: as §1
In the case of NPTN (UniProt Q9Y639), the log2 fold change is reported as -0.038.
MXRA7 (UniProt P84157) gave a log2 fold change of -0.069.
NUP205 (UniProt Q92621) was tested, and the log2 fold change was -0.041.
Target NEBL (UniProt O76041) has a log2 fold change of -0.045.
Work on NUDT4 (UniProt Q9NZJ9) yielded a log2 fold change of 0.129.
Work on NFAT5 isoform 5 (UniProt O94916) yielded a log2 fold change of -0.172.
For MSH3 (UniProt P20585), the log2 fold change was -0.037.
NFATC2 (UniProt Q13469) gave a log2 fold change of -0.133.
In the case of NT5DC2 isoform 2 (UniProt Q9H857), the log2 fold change is reported as -0.002.
With NR2F2 (UniProt P24468) the log2 fold change was -0.024.
Target PANK1 (UniProt Q8TE04) has a log2 fold change of -0.039.
Target PAK4 (UniProt O96013) has a log2 fold change of -0.269.
MSH2 (UniProt P43246) was tested, and the log2 fold change was -0.08.
NSUN2 (UniProt Q08J23) showed a log2 fold change of 0.007.
In the case of MRPS31 (UniProt Q92665), the log2 fold change is reported as -0.046.
PBK (UniProt Q96KB5) gave a log2 fold change of -0.02.
With NOSIP (UniProt Q9Y314) the log2 fold change was -0.151.
In the case of MYO1C (UniProt O00159), the log2 fold change is reported as -0.052.
NAA30 (UniProt Q147X3) showed a log2 fold change of 0.032.
MTCH2 (UniProt Q9Y6C9) gave a log2 fold change of -0.104.
With PARD3 (UniProt Q8TEW0) the log2 fold change was -0.002.
Work on NLRP2 (UniProt Q9NX02) yielded a log2 fold change of -0.031.
ORC2 (UniProt Q13416) was tested, and the log2 fold change was -0.016.
For NOSTRIN (UniProt Q8IVI9), the log2 fold change was -0.031.
With OSBPL1A (UniProt Q9BXW6) the log2 fold change was -0.147.
PAN2 isoform 2 (UniProt Q504Q3) was tested, and the log2 fold change was -0.036.
In the case of NOC2L (UniProt Q9Y3T9), the log2 fold change is reported as -0.082.
With N4BP2 (UniProt Q86UW6) the log2 fold change was -0.001.
Target NPM3 (UniProt O75607) has a log2 fold change of -0.024.
Work on PAGE2B (UniProt Q5JRK9) yielded a log2 fold change of 0.001.
NOCT (UniProt Q9UK39) was tested, and the log2 fold change was 0.
For NBN (UniProt O60934), the log2 fold change was 0.011.
In the case of MSH6 (UniProt P52701), the log2 fold change is reported as -0.091.
NELFCD (UniProt Q8IXH7) gave a log2 fold change of -0.083.
NARS2 (UniProt Q96I59) was tested, and the log2 fold change was -0.023.

What follows are targets tested with Cn1cncc1[C@@](N)(c1ccc(Cl)cc1)c1ccc2c(c1)c(-c1cccc(Cl)c1)cc(=O)n2C [tipifarnib] in the same assay as above.
In short: as §1
Work on NPTN (UniProt Q9Y639) yielded a log2 fold change of 0.043.
MXRA7 (UniProt P84157) gave a log2 fold change of -0.006.
NUP205 (UniProt Q92621) was tested, and the log2 fold change was -0.027.
Target NEBL (UniProt O76041) has a log2 fold change of 0.008.
For NUDT4 (UniProt Q9NZJ9), the log2 fold change was 0.11.
In the case of NFAT5 isoform 5 (UniProt O94916), the log2 fold change is reported as -0.032.
MSH3 (UniProt P20585) showed a log2 fold change of -0.001.
In the case of NFATC2 (UniProt Q13469), the log2 fold change is reported as -0.021.
In the case of NT5DC2 isoform 2 (UniProt Q9H857), the log2 fold change is reported as -0.027.
Target NR2F2 (UniProt P24468) has a log2 fold change of 0.034.
In the case of PANK1 (UniProt Q8TE04), the log2 fold change is reported as 0.079.
Target PAK4 (UniProt O96013) has a log2 fold change of -0.016.
MSH2 (UniProt P43246) gave a log2 fold change of 0.004.
In the case of NSUN2 (UniProt Q08J23), the log2 fold change is reported as 0.027.
With MRPS31 (UniProt Q92665) the log2 fold change was 0.015.
Target PBK (UniProt Q96KB5) has a log2 fold change of 0.033.
For NOSIP (UniProt Q9Y314), the log2 fold change was -0.021.
Target MYO1C (UniProt O00159) has a log2 fold change of 0.019.
For NAA30 (UniProt Q147X3), the log2 fold change was -0.097.
MTCH2 (UniProt Q9Y6C9) gave a log2 fold change of 0.018.
PARD3 (UniProt Q8TEW0) gave a log2 fold change of 0.121.
With NLRP2 (UniProt Q9NX02) the log2 fold change was -0.008.
ORC2 (UniProt Q13416) gave a log2 fold change of 0.004.
With NOSTRIN (UniProt Q8IVI9) the log2 fold change was -0.008.
With OSBPL1A (UniProt Q9BXW6) the log2 fold change was 0.015.
In the case of PAN2 isoform 2 (UniProt Q504Q3), the log2 fold change is reported as -0.049.
Target NOC2L (UniProt Q9Y3T9) has a log2 fold change of -0.087.
Target N4BP2 (UniProt Q86UW6) has a log2 fold change of -0.061.
For NPM3 (UniProt O75607), the log2 fold change was -0.027.
PAGE2B (UniProt Q5JRK9) showed a log2 fold change of 0.026.
NOCT (UniProt Q9UK39) was tested, and the log2 fold change was 0.061.
NBN (UniProt O60934) was tested, and the log2 fold change was 0.005.
For MSH6 (UniProt P52701), the log2 fold change was -0.009.
NELFCD (UniProt Q8IXH7) was tested, and the log2 fold change was -0.032.
Work on NARS2 (UniProt Q96I59) yielded a log2 fold change of 0.007.
